The nature of experiment [1]: small molecules captured by biotinylated probe aFSTL3 – biochemical, small-molecule microarray, fluorescence 635/667, stem cell growth factor project, primary screen (AID 1064).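 Further: measures binding of the biotinylated anti-FSTL3 antibody to printed compounds.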 Particulars: higher = more signal.
Experiment [2] can be described thus: binders from COS7 lysate, DM2A8 probe, primary screen, torsin A project, cell lysate, small-molecule microarray, fluorescence 635/667 (AID 1065). Particulars: higher = more signal, COS7 lysate expressing mutant human TOR1A.
Experiment [3] can be described thus: small molecules captured by biotinylated probe aFGF2 – biochemical, small-molecule microarray, fluorescence 635/667, stem cell growth factor project, primary screen (AID 1067).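 Further: measures binding of biotinylated aFGF2 protein to printed compounds on slides; z-score merges feature fluorescence and signal-to-noise across triplicate slides.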 The following applies: higher = more signal.
Experiment [4] in a line: small molecules captured by biotinylated probe aFGF10 – biochemical, small-molecule microarray, fluorescence 635/667, stem cell growth factor project, primary screen (AID 1071).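 Further: score merges 667 nm spot intensity and signal to noise from triplicate slides.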 The following applies: higher = more signal.
Experiment [5] concerns the target Neurogenic locus notch homolog protein 2 (Homo sapiens) (UniProt Q04721). Briefly: small molecules binding Notch2 protein – biochemical, small-molecule microarray, 635 nm fluorescence, stem cell growth factors, primary screen (AID 1073). The following applies: higher = more signal.
Experiment [6] has as its target Pro-neuregulin-1, membrane-bound isoform (Homo sapiens) (UniProt Q02297). In words: small molecules binding neuregulin-1 protein – biochemical, small-molecule microarray, fluorescence 635/667, psychiatric disease protein project, primary screen (AID 1075).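 Further: score combines 667 nm spot fluorescence with signal to noise.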 Particulars: NRG1 binding, 635 nm fluorescence, higher = more signal.
Experiment [7] relates to Neuregulin-1 EGF-like domain. In words: small molecules binding NRG1 EGF domain – biochemical, small-molecule microarray, 635 nm fluorescence, primary screen (AID 1081).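 Further: binding of the protein to compounds printed on small-molecule microarray slides.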 The following applies: higher = more signal.
A short description of experiment [8]: FRG1 expression reporter modulators in myotubes – cell-based, C2C12 myotubes, firefly/Renilla luciferase, luminescence, FRG1 inhibition for FSHD, primary screen (AID 1084). Particulars: FRG1 promoter luciferase, higher = more signal, called active from +8 up or from −8 down.
Experiment [9] can be described thus: small molecules captured by biotinylated probe aFST – biochemical, small-molecule microarray, fluorescence 635/667, stem cell growth factor project, primary screen (AID 1086).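 Further: score merges 667 nm fluorescence with signal-to-noise of each printed compound spot.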 Particulars: higher = more signal.
Experiment [10] in a line: binders of probe aHhip on microarray, primary screen, stem cell growth factor project, biochemical, small-molecule microarray, fluorescence 635/667 (AID 1087).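 Further: score merges spot fluorescence at 667nm with spot signal to noise ratio.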 Particulars: higher = more signal.

Calls of active or inactive are those of the source.

Sequence of Neurogenic locus notch homolog protein 2 (Homo sapiens) (Q04721 whole entry, looked up, canonical isoform): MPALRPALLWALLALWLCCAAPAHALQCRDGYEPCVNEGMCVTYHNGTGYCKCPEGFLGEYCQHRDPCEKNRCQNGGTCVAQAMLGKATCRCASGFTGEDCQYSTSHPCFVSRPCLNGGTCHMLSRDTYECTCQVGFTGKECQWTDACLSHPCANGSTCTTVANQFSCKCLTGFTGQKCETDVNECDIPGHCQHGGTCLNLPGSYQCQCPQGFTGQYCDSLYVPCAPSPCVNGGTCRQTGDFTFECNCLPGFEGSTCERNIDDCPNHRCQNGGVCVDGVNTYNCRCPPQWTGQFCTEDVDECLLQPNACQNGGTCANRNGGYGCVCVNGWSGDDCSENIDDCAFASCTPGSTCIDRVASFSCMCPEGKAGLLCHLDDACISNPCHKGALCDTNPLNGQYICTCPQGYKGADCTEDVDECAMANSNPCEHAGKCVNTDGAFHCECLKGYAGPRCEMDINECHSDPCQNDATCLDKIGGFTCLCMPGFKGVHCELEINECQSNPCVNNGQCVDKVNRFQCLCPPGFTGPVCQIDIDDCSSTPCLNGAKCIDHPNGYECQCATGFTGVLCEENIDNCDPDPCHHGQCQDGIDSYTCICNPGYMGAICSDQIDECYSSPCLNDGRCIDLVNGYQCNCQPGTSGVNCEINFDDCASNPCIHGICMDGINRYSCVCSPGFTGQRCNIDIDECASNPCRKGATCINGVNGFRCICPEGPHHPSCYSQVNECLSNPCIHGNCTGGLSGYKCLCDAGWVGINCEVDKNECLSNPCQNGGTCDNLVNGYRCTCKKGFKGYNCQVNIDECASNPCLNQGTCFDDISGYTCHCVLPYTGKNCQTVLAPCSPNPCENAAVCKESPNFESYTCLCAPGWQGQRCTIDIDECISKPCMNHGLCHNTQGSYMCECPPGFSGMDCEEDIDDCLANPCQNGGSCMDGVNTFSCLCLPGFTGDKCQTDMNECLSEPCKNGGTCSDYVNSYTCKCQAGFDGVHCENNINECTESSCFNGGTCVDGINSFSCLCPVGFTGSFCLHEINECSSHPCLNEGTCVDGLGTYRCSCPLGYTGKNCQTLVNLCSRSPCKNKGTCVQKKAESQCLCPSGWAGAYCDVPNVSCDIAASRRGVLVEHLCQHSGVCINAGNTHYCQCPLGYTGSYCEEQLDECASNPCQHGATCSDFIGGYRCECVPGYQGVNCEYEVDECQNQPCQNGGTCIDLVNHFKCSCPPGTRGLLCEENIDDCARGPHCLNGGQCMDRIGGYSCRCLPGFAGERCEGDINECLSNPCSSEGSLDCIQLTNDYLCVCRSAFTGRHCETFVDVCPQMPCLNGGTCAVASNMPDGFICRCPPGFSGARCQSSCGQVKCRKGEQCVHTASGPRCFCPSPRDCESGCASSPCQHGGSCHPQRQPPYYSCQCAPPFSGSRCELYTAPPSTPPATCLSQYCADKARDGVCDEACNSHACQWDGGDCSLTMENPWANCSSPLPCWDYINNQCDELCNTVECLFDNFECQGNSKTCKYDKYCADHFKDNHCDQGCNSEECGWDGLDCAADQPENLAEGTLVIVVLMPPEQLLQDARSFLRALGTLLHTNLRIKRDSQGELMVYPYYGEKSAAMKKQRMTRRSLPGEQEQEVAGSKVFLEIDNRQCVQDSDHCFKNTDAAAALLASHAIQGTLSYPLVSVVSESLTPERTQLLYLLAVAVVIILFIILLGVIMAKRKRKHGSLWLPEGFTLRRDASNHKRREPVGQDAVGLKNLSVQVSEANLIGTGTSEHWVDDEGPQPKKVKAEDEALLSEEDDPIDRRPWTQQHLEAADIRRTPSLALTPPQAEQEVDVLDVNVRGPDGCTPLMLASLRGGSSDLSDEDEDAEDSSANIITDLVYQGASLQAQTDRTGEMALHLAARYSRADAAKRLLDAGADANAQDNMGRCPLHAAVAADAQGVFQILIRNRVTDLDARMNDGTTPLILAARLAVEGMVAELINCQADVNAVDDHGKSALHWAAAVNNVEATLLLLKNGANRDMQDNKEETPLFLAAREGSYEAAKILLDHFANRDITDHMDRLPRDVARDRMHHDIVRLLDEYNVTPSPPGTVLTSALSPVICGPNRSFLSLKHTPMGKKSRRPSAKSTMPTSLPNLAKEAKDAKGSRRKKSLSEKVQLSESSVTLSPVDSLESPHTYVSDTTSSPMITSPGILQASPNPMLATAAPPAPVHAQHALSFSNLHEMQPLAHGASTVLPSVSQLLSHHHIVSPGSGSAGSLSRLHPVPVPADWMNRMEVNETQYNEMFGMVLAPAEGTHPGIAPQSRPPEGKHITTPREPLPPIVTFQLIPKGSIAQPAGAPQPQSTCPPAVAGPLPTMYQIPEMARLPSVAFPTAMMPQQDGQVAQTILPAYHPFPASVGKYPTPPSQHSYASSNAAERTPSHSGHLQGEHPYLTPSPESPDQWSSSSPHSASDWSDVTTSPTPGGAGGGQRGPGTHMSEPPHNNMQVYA
Sequence of Pro-neuregulin-1, membrane-bound isoform (Homo sapiens) (Q02297 whole entry, looked up, the tested form may be a part, canonical isoform): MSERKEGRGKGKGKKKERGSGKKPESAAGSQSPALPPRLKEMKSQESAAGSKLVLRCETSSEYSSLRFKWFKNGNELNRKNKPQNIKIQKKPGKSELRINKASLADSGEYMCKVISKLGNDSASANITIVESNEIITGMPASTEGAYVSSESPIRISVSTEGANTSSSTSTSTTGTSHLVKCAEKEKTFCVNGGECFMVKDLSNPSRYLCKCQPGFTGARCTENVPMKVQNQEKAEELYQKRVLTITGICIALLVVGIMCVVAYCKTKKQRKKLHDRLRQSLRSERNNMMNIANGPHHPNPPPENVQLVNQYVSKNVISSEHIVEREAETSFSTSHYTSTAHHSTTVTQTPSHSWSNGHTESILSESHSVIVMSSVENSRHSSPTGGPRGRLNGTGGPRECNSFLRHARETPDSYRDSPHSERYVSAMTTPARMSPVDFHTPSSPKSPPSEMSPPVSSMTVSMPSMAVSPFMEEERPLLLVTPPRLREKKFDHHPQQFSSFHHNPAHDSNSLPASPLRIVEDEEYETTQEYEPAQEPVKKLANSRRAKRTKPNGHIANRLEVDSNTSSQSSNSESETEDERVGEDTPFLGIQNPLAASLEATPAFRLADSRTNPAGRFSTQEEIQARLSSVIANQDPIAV

Regarding `COc1ccccc1CN1C(=O)c2ccccc2[C@@H](C(=O)NCC(C)C)[C@@H]1c1ccc(CO)cc1`, the composite z-score in experiment [1] is 0.482; in experiment [2], -0.117; in experiment [3], 0.0342; in experiment [4], -0.0779; in experiment [5] it was 1.07; in [6], 0.869. In addition, the values for the composite z-score in experiment [7], in experiment [9] and in [10] were 0.7, 0.0346 and -0.0994, respectively. The z-score in experiment [8] was -1.97 (inactive).
`COCCCNC(=O)[C@@]1(Cc2ccccc2CN=[N+]=[N-])N=C(c2ccc(OCCCO)cc2)O[C@H]1c1ccccc1N=[N+]=[N-]`: the composite z-score in experiment [1] stood at 0.749; in [2] it was 1.06; in experiment [3], 0.0524; in experiment [4], 1.18; in experiment [5], 1.18; in experiment [6], 0.765. Further, the composite z-score in experiment [7] amounted to 1.05; in experiment [9], 1.27; in experiment [10], 0.351. In addition, in [8], the z-score was -1.21 (inactive).
Turning to `CN(C)C(=O)[C@]1(Cc2ccccc2N=[N+]=[N-])N=C(c2ccc(OCCCO)cc2)O[C@@H]1c1ccccc1CN=[N+]=[N-]`, the composite z-score was -0.144 in experiment [1]; 0.937 in experiment [2]; 0.122 in experiment [3]; 0.794 in experiment [4]; 1.51 in experiment [5]; 1.8 in [6]. The values for the composite z-score in experiment [7], in experiment [9] and in experiment [10] were 1.19, 0.745 and -0.0994, respectively. Moreover, in experiment [8], the z-score was 0.643 (inactive).
Turning to `NC(=O)[C@@H]1[C@H]2C(=O)O[C@H](c3ccccc3)[C@H](c3ccccc3)N2[C@H](c2ccccc2OCCO)[C@@]12C(=O)Nc1ccc(C#CCCO)cc12`, the composite z-score in experiment [1] was -0.159; in [2] it was 0.45; in experiment [3], -0.0502; in experiment [4], -0.0477; in experiment [5] it was 0.0307; in experiment [6] it was 0.352. The composite z-score in [7] was 0.0434; in experiment [9] it was -0.0579; in [10], -0.236. For the same compound, in experiment [8], the z-score is 0.7 (inactive).
As for `C=CC[C@@]1(C(=O)NCCN2CCOCC2)N=C(c2ccc(OCCCO)cc2)O[C@@H]1c1ccccc1`, the composite z-score in experiment [1] worked out at 0.424; in experiment [2], 1.64; in [3], 0.0342; in [4], 0.66; in experiment [5] it was 0.52; in experiment [6], 0.595. Further, the results for the composite z-score in [7], in [9] and in experiment [10] were 1.36, 1.16 and 0.124, respectively. The z-score in [8] was 0.254 (inactive).
As to `COC(=O)[C@@]1(Cc2ccc(F)cc2)[C@H]2c3cc(C(=O)N(C)C)n(Cc4ccc(C)c(F)c4F)c3C[C@H]2CN1C(=O)c1ccccc1`, the composite z-score in [1] was 0.896; in experiment [2], 0.0685; in [3] it was 0.0697; in experiment [4] it was 0.795; in [5], 1.62; in experiment [6] it was 1.71. Moreover, the composite z-score in experiment [7] was 1.36; in experiment [9], 0.758; in [10], 0.177. Besides, the z-score in experiment [8] is 0.55 (inactive).
As to `O=C1c2ccccc2C(=O)C2CC([C@H]3Oc4ccccc4S(=O)(=O)N4CCC[C@@H]34)=CCC12` (stereo not given in full), the composite z-score in experiment [1] is -0.253; in experiment [2], -0.0672; in [3] it was -0.176; in experiment [4], -0.159; in experiment [5], 0.193; in experiment [6], 0.583. Besides, the composite z-score in experiment [7] is 0.449; in experiment [9] it was -0.0883; in experiment [10], 0.21. For the same compound, the z-score in experiment [8] is -1.71 (inactive).
`O=C1NC(=O)C2C1C=CC(C(O)CCc1ccccc1)N2Nc1ccccn1` (stereo not given): the composite z-score in experiment [1] was 0.313; in experiment [2], 0.478; in experiment [3], -0.0881; in experiment [4], 0.0386; in [5] it was 1.07; in experiment [6] it was 1.19. Besides, the composite z-score in experiment [7] was 0.83; in experiment [9], 0.172; in [10], -0.407. Also, in experiment [8], the z-score was -0.338 (inactive).
Take `COCCOC(=O)N1C(=O)[C@@]2(c3cc(C#CCNC(N)=O)ccc31)[C@H](C(=O)N1CCCCCCC1)[C@H]1C(=O)O[C@H](c3ccccc3)[C@H](c3ccccc3)N1[C@@H]2c1ccc(OCCO)cc1`: the composite z-score is 1.03 in experiment [1]; 0.303 in experiment [2]; -0.0024 in experiment [3]; 0.578 in [4]; 0.754 in experiment [5]; 0.446 in experiment [6]. For the same compound, the composite z-score in experiment [7] came out at 0.0222; in experiment [9], 0.7; in [10], 0.443. Also, the z-score in [8] was -0.557 (inactive).
Take `O=C1O[C@@H](c2ccccc2)[C@@H](c2ccccc2)N2[C@@H](c3ccc(O)cc3)[C@]3(C(=O)Nc4ccc(C#CC5(O)CCCCCC5)cc43)[C@@H](C(=O)N3CCN(c4ncccn4)CC3)[C@H]12`: the composite z-score was -0.381 in [1]; 0.0262 in [2]; 0.0011 in experiment [3]; 0.349 in [4]; 0.609 in [5]; 1.6 in [6]. Also, the values for the composite z-score in [7], in experiment [9] and in experiment [10] were 1.22, 0.204 and -0.0994, respectively. Further, the z-score in [8] was -0.0311 (inactive).
In the case of `[N-]=[N+]=NCc1ccccc1[C@H]1OC(c2ccc(OCCCO)cc2)=N[C@@]1(Cc1ccccc1)C(N)=O`, the composite z-score in experiment [1] was 0.712; in experiment [2], 0.163; in experiment [3], 0.0138; in experiment [4], 0.68; in experiment [5], 1.05; in [6], 1.36. Besides, the composite z-score in [7] came to 1.1; in experiment [9], 1.24; in experiment [10], 0.0623. Further, in experiment [8], the z-score is 2.79 (inactive).
As for `COCCOC(=O)N1C(=O)[C@@]2(c3cc(C#CC4(O)CCCCCC4)ccc31)[C@H](C(=O)N1CCc3cc(OC)c(OC)cc3C1)[C@H]1C(=O)O[C@H](c3ccccc3)[C@H](c3ccccc3)N1[C@@H]2c1ccccc1OCCO`, the composite z-score in experiment [1] was -0.0526; in experiment [2], 1.46; in [3] it was 0.119; in experiment [4], 0.665; in experiment [5], 1.15; in experiment [6], 0.491. Besides, the composite z-score in experiment [7] is 1.22; in experiment [9] it was 1.08; in experiment [10] it was 0.623. Moreover, the z-score in experiment [8] is -0.165 (inactive).
For `COCCOC(=O)N1C(=O)[C@@]2(c3ccccc31)[C@H](c1ccc(OCCO)cc1)N1[C@H](c3ccccc3)[C@H](c3ccccc3)OC(=O)[C@H]1[C@@H]2C(=O)NC[C@H](O)c1ccccc1`, the composite z-score in experiment [1] is -0.115; in experiment [2] it was 0.537; in experiment [3], 0.0276; in experiment [4], 0.228; in experiment [5], 0.614; in [6] it was 1.52. Further, the composite z-score is 1.35 in experiment [7], 0.576 in experiment [9] and -0.0753 in experiment [10]. Further, the z-score in [8] is -1.51 (inactive).
As for `CN(C)C(=O)[C@@]1(CCC(=O)OC(C)(C)C)N=C(c2ccc(OCCCO)cc2)O[C@H]1c1ccccc1N=[N+]=[N-]`, the composite z-score in [1] stood at 0.294; in experiment [2], 1.45; in experiment [3], 0.0168; in experiment [4], 0.739; in experiment [5], 1.2; in [6], 1.96. Also, the composite z-score in [7] was 1.52; in [9] it was 1.79; in experiment [10] it was 0.245. Besides, the z-score in experiment [8] was 0.768 (inactive).
Consider `COC(=O)[C@]1(Cc2ccccc2CN=[N+]=[N-])N=C(c2ccc(OCCCO)cc2)O[C@@H]1c1ccccc1`, for which the composite z-score in experiment [1] was 0.774; in experiment [2] it was -0.556; in experiment [3], -0.137; in [4] it was -1.27; in [5] it was -1.24; in [6] it was 0.4. The composite z-score in experiment [7] was -0.45; in experiment [9], -0.0581; in experiment [10], -0.174. In experiment [8], the z-score was -2.44 (inactive).
